A short description of assay [1]: qHTS assay to identify small molecule antagonists of the glucocorticoid receptor (GR) signaling pathway - cell viability counter screen (AID 720693). Further: nearly all actives have a fitted effect of over 55% in size.
The nature of assay [2]: qHTS assay for identifying genotoxic compounds that show differential cytotoxicity against isogenic chicken DT40 cell lines with known DNA damage response pathways - wild type cell line (AID 743012). Further: nearly all actives have a fitted effect of over 60% in size. Further: potency means the concentration at half of the fitted maximal effect. The method in brief:
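Endpoint: CellTiter-Glo luminescence, 30 min RT. Cells: wild type DT40, 300/well. Exposure: compounds in DMSO, 40 h, 37 C/5% CO2, after ~0.5 h pre-incubation.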
For orientation: qHTS replaces the single test concentration by a dilution series.

A short description of assay [3]: qHTS assay for identifying genotoxic compounds that show differential cytotoxicity against isogenic chicken DT40 cell lines with known DNA damage response pathways - Rev3 mutant cell line (AID 743014). Further: nearly all actives have a fitted effect of over 55% in size. Further: potency means the concentration at half of the fitted maximal effect.
A short description of assay [4]: qHTS assay for identifying genotoxic compounds that show differential cytotoxicity against isogenic chicken DT40 cell lines with known DNA damage response pathways - Rad54/Ku70 mutant cell line (AID 743015). Further: nearly all actives have a fitted effect of over 60% in size. Further: potency means the concentration at half of the fitted maximal effect.
Assay [5] in a line: qHTS assay to identify small molecule antagonists of the androgen receptor (AR) signaling pathway - cell viability counter screen (AID 743033; further: nearly all actives have a fitted effect of over 45% in size).
A short description of assay [6]: qHTS assay to identify small molecule antagonists of the androgen receptor (AR) signaling pathway using the MDA cell line - cell viability counter screen (AID 743041; further: nearly all actives have a fitted effect of over 45% in size). In short, it runs like this: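 Using the breast carcinoma line MDA-kb2 AR-luc, test chemicals were co-incubated with R1881 for 16 h; CellTiter-Fluor reagent, added at 15.5 h, provided a fluorescence measure of live cells.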

Assay [7] deals with Androgen receptor (Homo sapiens) (UniProt P10275). Briefly: qHTS assay to identify small molecule agonists of the androgen receptor (AR) signaling pathway using the MDA cell line (AID 743040; further: nearly all actives have a fitted effect of over 20% in size). The method in brief: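 Stable MMTV-luciferase reporter in MDA-kb2 cells; note the promoter carries GR as well as AR response elements. 16 h compound treatment, 37C, 0% CO2; ONE-Glo luminescence endpoint.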
Androgen receptor (Homo sapiens), sequence (P10275 whole entry, looked up): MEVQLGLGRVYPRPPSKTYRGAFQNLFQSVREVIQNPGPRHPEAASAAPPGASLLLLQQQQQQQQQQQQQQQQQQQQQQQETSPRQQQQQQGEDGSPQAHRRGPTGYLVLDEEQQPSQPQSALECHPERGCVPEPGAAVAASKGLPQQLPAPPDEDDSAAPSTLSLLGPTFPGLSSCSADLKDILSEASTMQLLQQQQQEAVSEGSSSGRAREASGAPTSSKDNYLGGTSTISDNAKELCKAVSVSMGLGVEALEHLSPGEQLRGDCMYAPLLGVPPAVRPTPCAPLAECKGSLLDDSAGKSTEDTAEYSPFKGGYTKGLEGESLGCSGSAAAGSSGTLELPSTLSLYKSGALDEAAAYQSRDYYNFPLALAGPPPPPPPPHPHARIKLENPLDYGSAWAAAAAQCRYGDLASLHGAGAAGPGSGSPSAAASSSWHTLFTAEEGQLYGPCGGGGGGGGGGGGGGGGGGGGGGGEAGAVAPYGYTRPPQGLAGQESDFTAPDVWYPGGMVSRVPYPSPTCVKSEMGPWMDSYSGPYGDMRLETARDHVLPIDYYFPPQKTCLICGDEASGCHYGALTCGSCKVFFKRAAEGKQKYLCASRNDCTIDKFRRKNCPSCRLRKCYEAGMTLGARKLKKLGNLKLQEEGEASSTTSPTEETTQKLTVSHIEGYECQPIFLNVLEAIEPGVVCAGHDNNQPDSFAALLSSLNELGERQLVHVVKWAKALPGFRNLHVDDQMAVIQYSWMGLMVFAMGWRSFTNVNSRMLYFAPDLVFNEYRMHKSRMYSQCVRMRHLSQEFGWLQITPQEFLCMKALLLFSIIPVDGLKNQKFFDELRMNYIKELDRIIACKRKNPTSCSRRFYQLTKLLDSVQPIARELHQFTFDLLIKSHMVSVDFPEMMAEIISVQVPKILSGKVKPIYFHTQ

Assay [8] has the same target. The experiment in a line: qHTS assay to identify small molecule antagonists of the androgen receptor (AR) signaling pathway using the MDA cell line (AID 743042; further: nearly all actives have a fitted effect of over 55% in size). The method in brief:
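Antagonist mode: compounds plus R1881 agonist added to MDA-kb2 AR-luc cells, incubated 16 h at 37C. Luciferase reporter luminescence quantified, with multiplexed CellTiter-Fluor readout for cell viability.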

The target is the same in assay [9]. The experiment in a line: qHTS assay to identify small molecule antagonists of the androgen receptor (AR) signaling pathway (AID 743035; active means well fitted inhibition curve with a large enough effect in the signal ratio in the repeat runs, not every such curve was filed as active; the % refers to the signal ratio). In short, it runs like this:
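R1881 agonist challenge of a HEK293 UAS-beta-lactamase AR reporter line in the presence of compound (16 h, 37C); signal taken as FRET fluorescence after 2 h with LiveBLAzer B/G substrate at room temperature.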

Assay [10] shares this target. Briefly: qHTS assay to identify small molecule agonists of the androgen receptor (AR) signaling pathway (AID 743036; active means well fitted activation curve with a large enough effect in the signal ratio in the repeat runs, with a control signal flat, not every such curve was filed as active; the % refers to the signal ratio). The method in brief:
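Agonist activity was scored by beta-lactamase reporter fluorescence in stably transfected HEK293 cells exposed to compounds for 16 h at 37C and 5% CO2. Substrate loading took 2 h at room temperature.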

Experimental findings from PubChem BioAssay (Tox21) are described below.

Values joined by “and” are separate entries in the source; they are usually repeats but may differ in a detail not shown here. Identical values can stand only once. Inconclusive results are not listed. The source holds several records for some structures; these can differ, active in one and inactive in another. Active and inactive are the calls of the source. Unless noted, the call rests on the fitted dose curve; in most records, active means well fitted curve in the direction sought with a large enough effect in the repeat runs; inconclusive means weak or mixed curves; inactive means no such curve, though single readings can be large; an effect the other way counts as inactive or inconclusive.

Turning to `CC(C)CCCCCCCOC(=O)CCCCC(=O)OCCCCCCCC(C)C`, the result in assay [1] and in assay [5] was inactive. In addition, the Potency result in assay [2], in assay [4] and in [6] was “inactive” in each case. Also, in assay [3], the Potency entry is “inactive and 38.6 µM (active)”.

Turning to `CC(C)OC(=O)COc1ccc(Cl)cc1Cl`, the compound was called inactive in assay [1] and in assay [5]. Besides, the Potency entry in assay [2], in assay [3], in assay [4] and in [6] was “inactive” each time.

For `O=C(O)c1cc2ccccc2cc1O`, the result in assay [1], in [5] and in [8] was inactive. Also, the Potency result in [2], in assay [3], in [4], in assay [7] and in assay [6] was “inactive” throughout.

Turning to `N#Cc1ccccc1`, the call in assay [1] and in [5] was inactive. Also, the Potency result in assay [2], in [3], in assay [4] and in assay [6] was “inactive” in each case.

With `C=CCCCCCCCCC(=O)O`, the result in [1] and in assay [5] was inactive. Besides, the Potency entry in assay [2], in [3], in assay [4] and in assay [6] was “inactive” throughout.

In the case of `CCNc1ccccc1`, the outcome in assay [1], in assay [5], in assay [9] and in assay [8] was inactive. The Potency entry in assay [2], in [3], in assay [4], in assay [10], in assay [7] and in assay [6] was “inactive” in each case.

Take `CCCCC(C=O)CC` (stereo not drawn): the compound was called inactive in assay [1] and in assay [5]. Moreover, the Potency entry in assay [2], in [3], in assay [4] and in assay [6] was “inactive” throughout.

On to `NCCNCCN`, for which the result in [1] and in [5] was inactive. The Potency result in assay [2], in assay [4] and in assay [6] was “inactive” each time. Further, the Potency entry in assay [3] is “inactive and 68.6 µM (active)”.

Regarding `CC(CCl)OP(=O)(OC(C)CCl)OC(C)CCl` (stereo not drawn), the compound was classed as inactive in assay [1] and in assay [5]. The Potency result in assay [2], in assay [3], in assay [4] and in [6] was “inactive” throughout.

Regarding `Brc1ccc(Br)c(Br)c1`, the call in assay [1] and in assay [5] was inactive. Moreover, the Potency entry in assay [2], in assay [3], in assay [4] and in [6] was “inactive” each time.

Regarding `CNC(=S)N(C)C`, the result in assay [1] and in [5] was inactive. Also, the Potency result in [2], in assay [3], in assay [4] and in assay [6] was “inactive” throughout.

Turning to `CC1(C)S[C@@H]2[C@H](NC(=O)COc3ccccc3)C(=O)N2[C@H]1C(=O)O`, the compound was called inactive in assay [1] and in [5]. Also, the Potency entry in assay [2], in [3], in assay [4] and in [6] was “inactive” in each case.

On to `CCO[Si](CCC#N)(OCC)OCC`, for which the outcome in [1] and in assay [5] was inactive. Further, the Potency result in assay [2], in assay [3], in assay [4] and in assay [6] was “inactive” in each case.

As for `Cc1ccc(C(C)C)c(O)c1`, the compound was called inactive in assay [1] and in assay [5]. Moreover, the Potency result in assay [2] is “inactive and 48.6 µM (active)”; in assay [3] it was “inactive and 17.2 µM (active)”; in assay [4] it was “inactive and 61.1 µM (active)”. In [6], the Potency entry is “inactive”.

In the case of `COc1cc(OC)c(C(=O)CCCN2CCCC2)c(OC)c1`, the compound was called inactive in assay [1], in assay [5], in assay [9] and in [8]. Also, the Potency result in [2], in assay [10], in assay [7] and in assay [6] was “inactive” throughout. Further, the Potency result in [3] was “inactive and 21.7 µM (active)”.

Regarding `COc1ccc(CCC(C)=O)cc1`, the compound was called inactive in [1] and in assay [5]. Besides, the Potency entry in [2] and in assay [3] was “inactive” each time.

Consider `CNC(=O)Oc1ccc2c(c1)[C@]1(C)CCN(C)[C@@H]1N2C`, for which the call in assay [1] and in assay [5] was inactive. For the same compound, the Potency result in [2], in assay [4] and in assay [6] was “inactive” in each case. Besides, the Potency entry in assay [3] was “inactive and 48.6 µM (active)”.

For `C=Cc1ccc(C)cc1`, the result in assay [1] and in assay [5] was inactive. In addition, the Potency entry in assay [2], in [3], in assay [4] and in [6] was “inactive” in each case.

As to `Cc1ccc2ncccc2c1`, the outcome in assay [1] and in assay [5] was inactive. For the same compound, the Potency result in assay [2], in assay [3], in assay [4] and in assay [6] was “inactive” each time.

On to `O=C(O)c1ccccc1C(=O)O`, for which the outcome in assay [1] and in assay [5] was inactive. Further, the Potency entry in assay [2], in assay [3], in [4] and in assay [6] was “inactive” in each case.

On to `CN1C(=O)CC[C@H]1c1cccnc1`, for which the result in assay [1] and in [5] was inactive. Moreover, the Potency result in assay [2], in assay [3], in [4] and in assay [6] was “inactive” each time.

For the compound `CCOC(=O)c1ccc(N)cc1`, the outcome in [1] and in assay [5] was inactive. Further, the Potency entry in assay [2], in assay [3] and in assay [6] was “inactive” throughout. For the same compound, in [4], the Potency was 7.17 µM (active) and inactive.

As to `OCc1ccccc1`, the call in [1], in assay [5], in [9] and in [8] was inactive. In addition, the Potency entry in [2], in assay [3], in assay [10], in [7] and in assay [6] was “inactive” throughout.

Turning to `COc1ccc(N)c(C)c1`, the compound was classed as inactive in [1] and in assay [5]. The Potency result in assay [2], in assay [3], in [4] and in assay [6] was “inactive” in each case.

As to `NCCN1CCNCC1`, the outcome in assay [1] and in assay [5] was inactive. For the same compound, the Potency entry in assay [2], in assay [3], in assay [4] and in assay [6] was “inactive” in each case.

For the compound `N[C@H](Cc1c[nH]c2ccccc12)C(=O)O`, the outcome in [1] and in [5] was inactive. For the same compound, the Potency result in [2], in assay [3], in [4] and in [6] was “inactive” in each case.

Take `CC(=O)CC(C)(C)O`: the outcome in assay [1], in assay [5], in assay [9] and in assay [8] was inactive. For the same compound, the Potency entry in assay [2], in assay [3], in [10], in assay [7] and in [6] was “inactive” each time.

As for `CC(CCO)CC(C)(C)C` (stereo not drawn), the result in assay [1], in assay [5], in [9] and in assay [8] was inactive. In addition, the Potency result in assay [2], in assay [3], in assay [10], in assay [7] and in assay [6] was “inactive” each time.

Take `CCNc1cccc(C)c1`: the compound was classed as inactive in [1] and in [5]. Moreover, the Potency result in assay [2], in assay [3], in [4] and in assay [6] was “inactive” throughout.

Take `COc1ccc([N+](=O)[O-])cc1N`: the call in [1] and in assay [5] was inactive. The Potency result in assay [2], in assay [3] and in [6] was “inactive” throughout. Also, in assay [4], the Potency result was “inactive and 54.5 µM (active)”.

As to `CC(=O)CCC=C(C)C`, the call in assay [1] and in assay [5] was inactive. The Potency entry in assay [2], in [3], in [4] and in [6] was “inactive” throughout.

Turning to `c1ccc2c(c1)Cc1ccccc1-2`, the result in assay [1] and in assay [5] was inactive. Also, the Potency result in assay [2] and in assay [6] was “inactive” in each case. Further, the Potency result in [3] was “inactive and 61.1 µM (active)”; in assay [4], “inactive and 61.1 µM (active)”.
